Experimental findings from PubChem BioAssay (NCI) are described below.

The panel holds about 79,000 compounds, 15% with a hit somewhere; the sample as a whole holds those more often. Values without a mark were called inactive. Activity calls are given as the source filed them. Rule as the data show it: active = growth inhibition above about 70%; inactive = the rest.

The nature of assay [1]: NCI Yeast Anticancer Drug Screen. Data for the rad50 strain (AID 155).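 Also: 0% = growth of vehicle-only cultures of the same strain.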 The following applies: S. cerevisiae rad50 strain growth inhibition; at 50.0 µM; hits give high values. The gist of the method: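 Growth of the mutant yeast was measured after compound exposure and referenced to vehicle-treated cultures.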
A short description of assay [2]: NCI Yeast Anticancer Drug Screen. Data for the mec2-1 strain (AID 157). The following applies: S. cerevisiae mec2-1 strain, at 50.0 µM, hits give high values. The essentials:
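Using mec2-1 yeast: add compound, measure growth, express inhibition versus vehicle-treated cultures.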

Assay [3] can be described thus: NCI Yeast Anticancer Drug Screen. Data for the sgs1 mgt1 strain (AID 161).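 Also: 0% = growth of cultures given vehicle only.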 The following applies: S. cerevisiae sgs1 mgt1 strain, at 50.0 µM, hits give high values. The gist of the method:
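Growth of a repair-deficient yeast mutant was monitored after compound treatment and expressed as inhibition relative to vehicle-treated cultures.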

The nature of assay [4]: NCI Yeast Anticancer Drug Screen. Data for the cln2 rad14 strain (AID 165).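 Also: 0% = growth equal to vehicle treated cultures.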 The following applies: S. cerevisiae cln2 rad14 strain, at 50.0 µM, hits give high values. The gist of the method:
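Yeast strain cln2 rad14, bearing defects in cell cycle control and DNA repair, serves as the test system; values reflect growth inhibition compared with vehicle.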

A short description of assay [5]: NCI Yeast Anticancer Drug Screen. Data for the bub3 strain (AID 167). The following applies: S. cerevisiae bub3 mutant strain, at 50.0 µM, hits give high values. The gist of the method:
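Whole-cell yeast assay. The mutant strain was incubated with compounds, and growth inhibition was determined by comparison with vehicle-treated cells.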

Assay [6] in a line: NCI Yeast Anticancer Drug Screen. Data for the mlh1 rad18 strain (AID 175). The following applies: S. cerevisiae mlh1 rad18 strain growth inhibition; at 50.0 µM; hits give high values. The gist of the method: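 Steps: expose repair-defective yeast to compound; measure growth; express inhibition against vehicle-treated controls.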

With `Cc1ccc(O)c(O)c1`, the growth inhibition is 33.9% in assay [1]; -13.1% in assay [2]; -6.45% in assay [3]; -8.9% in assay [4]; -20.3% in assay [5]; 23.9% in assay [6].

Consider `COC12OCCN(C)C1=CC(=O)C1N=NCC12` (stereo not given), for which the growth inhibition in assay [1] was 5.75%; in assay [2] it was 1.35%; in assay [3], 11.2%; in assay [4], 8.3%; in assay [5], -0.3%; in assay [6] it was 7.55%.

`N#Cc1cccc(N2C(=O)C3C4C=CC(C3C2=O)C2C(=O)N(c3cccc(C#N)c3)C(=O)C42)c1` (stereo not given): the growth inhibition was -8.5% in assay [1]; -0.65% in assay [2]; -6.25% in assay [3]; 26.6% in assay [4]; -0.35% in assay [5]; -18.4% in assay [6].

As for `Cc1c2ccccc2nc(CS(=O)(=O)c2ccccc2)[n+]1[O-]`, the growth inhibition in assay [1] was -26.1%; in assay [2] it was -13.2%; in assay [3] it was -4.95%; in assay [4], -60.5%; in assay [5], -16.4%; in assay [6], -6.1%.

As to `COCCc1ccncc1`, the growth inhibition in assay [1] is -0.85%; in assay [2], -35.3%; in assay [3], -31.3%; in assay [4] it was -6.45%; in assay [5] it was -15.8%; in assay [6], -7.9%.

For `C[C@@]12CCC(=O)C=C1CC[C@H]1C2CC[C@]2(C)C1CC[C@H]2C(=O)COC(=O)CCC(=O)O` (stereo not given in full), the growth inhibition in assay [1] is -1.85%; in assay [2], -7.8%; in assay [3], 21.1%; in assay [4], -22.4%; in assay [5], 2.55%; in assay [6], -33.7%.

`O=S(=O)(C(=C(c1ccccc1)c1ccccc1)c1ccccc1)c1ccccc1`: the growth inhibition is 42.1% in assay [1]; 99.5% (active) in assay [2]; 19.9% in assay [3]; 17.8% in assay [4]; 6.35% in assay [5]; 68% in assay [6].

Turning to `Cc1ccc2c(c1)C(C1=CCCc3ccc(C)cc31)=CCC2`, the growth inhibition is 10.2% in assay [1]; -16.5% in assay [2]; 9.05% in assay [3]; 10.3% in assay [4]; 8.2% in assay [5]; 13.8% in assay [6].

Consider `Cc1nc2c(ccc3cc4ccccc4cc32)cc1N(CCO)CCO`, for which the growth inhibition in assay [1] is 28.1%; in assay [2] it was -0.75%; in assay [3] it was -0.15%; in assay [4], 20.9%; in assay [5], 16.6%; in assay [6], 18.1%.

Take `C/C(Cc1ccccc1)=N\NS(=O)(=O)c1ccc(C)cc1`: the growth inhibition in assay [1] was 44.4%; in assay [2], -2.15%; in assay [3] it was 35.9%; in assay [4], 8.85%; in assay [5], 1.1%; in assay [6], 34.6%.

On to `c1cc2c(cc1CC1CO1)OCO2` (stereo not given), for which the growth inhibition in assay [1] is -12.2%; in assay [2], -11.7%; in assay [3], 0.85%; in assay [4] it was -18.4%; in assay [5], -22.5%; in assay [6] it was 15%.

On to `COC(=O)C(=O)c1c(C2CC2)[nH]c2[nH]n(-c3ccccc3)c(=O)c2c1=O`, for which the growth inhibition in assay [1] is 11%; in assay [2], 20.1%; in assay [3], 12.4%; in assay [4] it was -9.2%; in assay [5], -1.1%; in assay [6] it was 3.6%.

With `Cc1cc2c(c(C)c1O)C(C)(C)CN2C(=O)C(C)(C)C`, the growth inhibition in assay [1] was -12.2%; in assay [2], -53%; in assay [3], 2.55%; in assay [4], -8.85%; in assay [5], 2.1%; in assay [6], -10.9%.

`CCC(=O)OC1=CC(=O)c2ccccc2C1=O`: the growth inhibition in assay [1] was 11.6%; in assay [2], 12.4%; in assay [3] it was 4.7%; in assay [4], 8.6%; in assay [5], -15.5%; in assay [6], 12.6%.

In the case of `CC(=O)OCCOCNC(=S)N/N=C/c1ccc([N+](=O)[O-])s1`, the growth inhibition in assay [1] was 35.4%; in assay [2] it was -5.2%; in assay [3], 23.9%; in assay [4], 32.5%; in assay [5], 2.7%; in assay [6], 12.6%.

Turning to `COC(=O)/C(C=Nc1ccccc1)=C(/C)O`, the growth inhibition was 7.35% in assay [1]; 5.1% in assay [2]; 9% in assay [3]; -29.2% in assay [4]; 11.4% in assay [5]; -1.2% in assay [6].

For `O=c1/c(=C2\Cc3cccc4cccc2c34)c2cccc3cccc1c32`, the growth inhibition is -9.7% in assay [1]; -10.8% in assay [2]; 10.1% in assay [3]; -1.45% in assay [4]; 18.7% in assay [5]; -15.2% in assay [6].

On to `Cc1c([N+](=O)[O-])cc(C(C)(C)C)c(OC(=O)Nc2cccc(Cl)c2)c1[N+](=O)[O-]`, for which the growth inhibition in assay [1] was 60.7%; in assay [2] it was 74% (active); in assay [3], 79.7% (active); in assay [4], 23.1%; in assay [5] it was 39.1%; in assay [6], 72.3% (active).

Turning to `CC(C)(C)OC(=O)NC1CCCCC1NC(=O)C(=O)NC1CCCCC1NC(=O)OC(C)(C)C` (stereo not given), the growth inhibition in assay [1] was -17.1%; in assay [2], -18.7%; in assay [3], -14.8%; in assay [4] it was 4.2%; in assay [5], -10.8%; in assay [6], -30.3%.

Consider `COc1ccccc1N=Nc1c(-c2ccccc2)nn(C(N)=S)c1-c1ccccc1`, for which the growth inhibition in assay [1] is 35%; in assay [2], -5.75%; in assay [3], 19.4%; in assay [4], 12.2%; in assay [5], -0.05%; in assay [6], 6.6%.
